This note sets out measurements from PubChem BioAssay (NCATS).

SMILES strings stand for the structures. Results filed as inconclusive are left out. Calls of active or inactive are those of the source. Calls come from the whole dose curve; as a rule, active = well fitted cell-killing curve with a large enough effect; inconclusive = small, poorly fitted or top-dose-only effect, or effect the other way; inactive = no such curve, though single readings can be large or run the other way.

Assay [1] can be described thus: Quantitative High-Throughput drug screen in 47 multiple myeloma cell lines against the NCATS MIPE library collection: XG6_PLB cell viability assay (AID 1919865). Note: nearly all actives have a fitted effect of over 40% in size. The note with it: XG6 myeloma viability, CellTiter-Glo ATP luminescence, 48 h; series mostly up to 45.8 µM. The essentials: (§1)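 Cells were exposed to library compounds for 48 hours, after which ATP was measured by CellTiter-Glo. Signal was taken as median relative luminescence units.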

Assay [2] can be described thus: Quantitative High-Throughput drug screen in 47 multiple myeloma cell lines against the NCATS MIPE library collection: XG1_PLB cell viability assay (AID 1919866). Note: nearly all actives have a fitted effect of over 35% in size. The note with it: CellTiter-Glo ATP, 48 h; series mostly up to 45.8 µM. The essentials: as §1
(In general: In ATP-based viability assays light output follows the ATP content of the culture.)

A short description of assay [3]: Quantitative High-Throughput drug screen in 47 multiple myeloma cell lines against the NCATS MIPE library collection: VP6_DJ cell viability assay (AID 1919867). Note: nearly all actives have a fitted effect of over 40% in size. Particulars: ATP luminescence, 48 h; series mostly up to 45.8 µM. The essentials: as §1
Assay [4] is described as follows: Quantitative High-Throughput drug screen in 47 multiple myeloma cell lines against the NCATS MIPE library collection: UTMC2_PLB cell viability assay (AID 1919868). Note: nearly all actives have a fitted effect of over 55% in size. Particulars: CellTiter-Glo ATP luminescence, 48 h; viability (% of DMSO control): at 45.8 µM (top of the series). The essentials:
as §1

Assay [5] can be described thus: Quantitative High-Throughput drug screen in 47 multiple myeloma cell lines against the NCATS MIPE library collection: PE2_PLB cell viability assay (AID 1919869). Note: nearly all actives have a fitted effect of over 35% in size. Particulars: PE2_PLB myeloma cells viability, ATP luminescence, 48 h; series mostly up to 45.8 µM. In outline:
as §1

The nature of assay [6]: Quantitative High-Throughput drug screen in 47 multiple myeloma cell lines against the NCATS MIPE library collection: PCM6_Riken cell viability assay (AID 1919870). Note: nearly all actives have a fitted effect of over 30% in size. The note with it: CellTiter-Glo ATP, 48 h; series mostly up to 45.8 µM. In outline:
as §1

Assay [7] is described as follows: Quantitative High-Throughput drug screen in 47 multiple myeloma cell lines against the NCATS MIPE library collection: RPMI8226_ATCC cell viability assay (AID 1919871). Note: nearly all actives have a fitted effect of over 30% in size. Particulars: RPMI8226 myeloma viability, CellTiter-Glo ATP luminescence, 48 h; series mostly up to 45.8 µM. In outline: as §1
The nature of assay [8]: Quantitative High-Throughput drug screen in 47 multiple myeloma cell lines against the NCATS MIPE library collection: KMS11_JCRBsus cell viability assay (AID 1919873). Note: nearly all actives have a fitted effect of over 50% in size. Particulars: KMS11 myeloma viability, CellTiter-Glo ATP luminescence, 48 h; series mostly up to 45.8 µM. In outline:
as §1

Assay [9] can be described thus: Quantitative High-Throughput drug screen in 47 multiple myeloma cell lines against the NCATS MIPE library collection: OPM2_DSMZ cell viability assay (AID 1919872). Note: nearly all actives have a fitted effect of over 30% in size. The note with it: OPM2 myeloma viability, CellTiter-Glo ATP luminescence, 48 h; series mostly up to 45.8 µM. In outline: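 Myeloma cell lines, 500 cells per well, exposed to MIPE 4.0 library compounds for 48 h at 37C, 5% CO2. Viability from ATP by CellTiter-Glo luminescence; normalised to DMSO (100%) and media-only (0%) wells.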
Potency is the fitted concentration of half-maximal effect.

Consider `COC(=O)[C@@H]1[C@H]2C[C@@H]3c4[nH]c5ccccc5c4CCN3C[C@@H]2CC[C@@H]1O`, for which the Potency entry in assay [1], in assay [2], in [3], in assay [4], in assay [5] and in assay [6] was “inactive” each time. Further, the Potency result in [7] and in [8] was “inactive” in each case.

Consider `C[C@]12CC[C@@H]3c4ccc(O)cc4CC[C@H]3[C@H]1CC[C@H]2O`, for which the Potency in assay [1] was 5.9 µM (active); in assay [2], 6.62 µM (active); in assay [3] it was 8.33 µM (active); in assay [5] it was 16.6 µM (active); in assay [7], 18.7 µM (active); in [8], 14.8 µM (active).

With `Cc1cnn(C)c1C(=O)Nc1cc(Nc2ccc3c(C=Cc4ccccn4)n[nH]c3c2)ccc1F`, the Potency in assay [1] was 5.9 µM (active); in assay [2], 4.69 µM (active); in assay [3], 10.5 µM (active); in assay [4] it was 10.5 µM (active); in assay [5] it was 2.64 µM (active); in [6], 4.69 µM (active). The Potency is 26.4 µM (active) in assay [7], 18.7 µM (active) in assay [9] and 11.8 µM (active) in [8].

In the case of `OCCN1C[C@H](O)[C@@H](O)[C@H](O)[C@@H]1CO`, the Potency result in [1], in assay [2], in assay [3], in assay [4], in [5] and in [9] was “inactive” in each case. Further, the Potency result in assay [8] is “inactive”.

On to `FC(F)c1nc2ccccc2n1-c1nc(N2CCOCC2)nc(N2CCOCC2)n1`, for which the Potency in assay [1] was 0.59 µM (active); in assay [2], 0.209 µM (active); in [3] it was 0.132 µM (active); in assay [4], 0.118 µM (active); in assay [5], 0.372 µM (active); in assay [7], 0.296 µM (active). In assay [9], the Potency is 2.09 µM (active).

Regarding `COc1cc([C@@H]2c3cc4c(cc3[C@H](O)[C@H]3COC(=O)[C@@H]23)OCO4)cc(OC)c1OC`, the Potency in assay [1] is 0.0833 µM (active); in assay [2], 0.0469 µM (active); in [3] it was 0.296 µM (active); in [4], 0.209 µM (active); in [5], 0.148 µM (active); in [6], 0.332 µM (active). Moreover, the Potency is 0.469 µM (active) in assay [7], 0.148 µM (active) in assay [9] and 0.0296 µM (active) in [8].

For the compound `N[C@H]1CN(c2c(F)cc3c(=O)c(C(=O)O)cn(C4C[C@@H]4F)c3c2Cl)CC12CC2` (stereo partly specified), the Potency result in assay [1], in assay [2], in assay [3], in assay [5], in assay [6] and in assay [8] was “inactive” each time.

As for `Nc1nc2c(c(=O)[nH]1)N(C=O)[C@H](CNc1ccc(C(=O)N[C@@H](CCC(=O)O)C(=O)O)cc1)CN2`, the Potency result in assay [1], in assay [2], in assay [3], in assay [5], in [6] and in assay [7] was “inactive” each time. The Potency entry in [9] and in assay [8] was “inactive” throughout.

With `CC(=O)O[C@@]12CO[C@H]1C[C@H](O)[C@@]1(C)C(=O)[C@H](O)C3=C(C)[C@@H](OC(=O)C(O)[C@@H](NC(=O)OC(C)(C)C)c4ccccc4)C[C@@](O)([C@@H](OC(=O)c4ccccc4)[C@@H]21)C3(C)C` (stereo partly specified), the Potency entry in assay [1], in assay [2], in assay [3], in assay [4], in [5] and in [6] was “inactive” throughout. Further, the Potency result in assay [9] and in assay [8] was “inactive” throughout.

As to `C[C@H]1C[C@H]2[C@@H]3CCC4=CC(=O)C=C[C@]4(C)[C@@H]3C(=O)C[C@]2(C)[C@@]1(O)C(=O)CO`, the Potency result in [1], in assay [2], in [5], in assay [6], in assay [7] and in [9] was “inactive” throughout. Also, the Potency result in [8] is “inactive”. In [3], the Potency was 6.62 µM (active).

In the case of `C=C(C)[C@@H]1CC[C@]2(C)CC[C@]3(C)[C@H](CC[C@@H]4[C@@]5(C)CC[C@H](O)C(C)(C)[C@H]5CC[C@]43C)[C@@H]12`, the Potency result in assay [1], in assay [2], in assay [3], in assay [4], in assay [5] and in assay [6] was “inactive” each time. The Potency result in assay [8] was “inactive”.

For `CCN(CC)CCNC(=O)c1c(C)[nH]c(C=C2C(=O)Nc3ccc(F)cc32)c1C`, the Potency in assay [1] is 1.71 µM (active); in assay [2], 3.03 µM (active); in assay [3] it was 1.52 µM (active); in [4], 0.54 µM (active); in assay [5], 2.15 µM (active); in assay [6], 1.52 µM (active). The values for the Potency in assay [7] and in [8] were 10.8 µM (active) and 1.52 µM (active), respectively.

Turning to `CCOC(=O)[C@@H](N)Cc1ccc(-c2cc(O[C@H](c3ccc(Cl)cc3-n3ccc(C)n3)C(F)(F)F)nc(N)n2)cc1`, the Potency in assay [1] was 16.6 µM (active); in assay [2], 23.5 µM (active); in assay [3], 26.4 µM (active); in assay [4], 20.9 µM (active); in assay [5], 23.5 µM (active); in assay [6], 18.7 µM (active). In addition, the values for the Potency in [7] and in assay [8] were 20.9 µM (active) and 16.6 µM (active), respectively.

Regarding `NC(=NCCCCCCN=C(N)N=C(N)Nc1ccc(Cl)cc1)N=C(N)Nc1ccc(Cl)cc1`, the Potency in [1] was 2.35 µM (active); in assay [2], 2.64 µM (active); in assay [3] it was 2.35 µM (active); in [4] it was 5.26 µM (active); in assay [5], 6.62 µM (active); in assay [6], 2.64 µM (active). In addition, the Potency in assay [7] is 16.6 µM (active); in [9], 14.8 µM (active); in assay [8], 14.8 µM (active).

As for `COc1ccc(Nc2cc(-c3cnc(N)nc3)nc(N3CCOCC3)n2)cn1`, the Potency is 3.72 µM (active) in [1]; 2.35 µM (active) in assay [2]; 5.26 µM (active) in assay [3]; 3.32 µM (active) in [5]; 7.43 µM (active) in assay [9]; 0.469 µM (active) in assay [8].

With `CCOc1cc2ncc(C#N)c(Nc3ccc(OCc4ccccn4)c(Cl)c3)c2cc1NC(=O)C=CCN(C)C`, the Potency in assay [1] was 0.0187 µM (active); in [2] it was 0.132 µM (active); in [3] it was 1.18 µM (active); in assay [5] it was 5.26 µM (active); in assay [6] it was 0.332 µM (active); in assay [8], 14.8 µM (active).

For `CC(Oc1ccc(O)cc1)(P(=O)(O)O)P(=O)(O)O`, the Potency result in assay [1], in [2], in assay [3], in assay [6], in [7] and in [9] was “inactive” throughout. Besides, in [8], the Potency entry is “inactive”. Also, the Potency in [5] was 2.35 µM (active).

Turning to `COc1cc2c(cc1OC)[C@@H]1C(=O)c3ccc4c(c3O[C@@H]1CO2)C=CC(C)(C)O4`, the Potency is 0.105 µM (active) in assay [1]; 6.62 µM (active) in assay [2]; 0.0418 µM (active) in assay [3]; 0.418 µM (active) in assay [4]; 7.43 µM (active) in assay [5]; 7.43 µM (active) in [6]. For the same compound, in [8], the Potency was 0.0418 µM (active).

As for `Oc1cc2c(cc1O)C1c3ccc(O)c(O)c3OCC1(O)C2` (stereo unspecified), the Potency result in assay [1], in assay [2], in [7], in [9] and in assay [8] was “inactive” in each case. Besides, the Potency in assay [5] is 20.9 µM (active).

For `COc1ccc2cc([S+]([O-])Cc3ncc(C)c(OC)c3C)nc2c1`, the Potency result in [1], in assay [2], in assay [3], in [6], in assay [7] and in assay [9] was “inactive” each time. In [8], the Potency entry was “inactive”.

As for `CC1(C)CC(O)CC(C)(C)N1[O]`, the Potency entry in assay [1], in [2], in assay [5], in assay [6], in [7] and in assay [9] was “inactive” in each case. Also, the Potency result in [8] was “inactive”.

Regarding `CCc1nc(-c2cccc(C)c2)c(-c2ccnc(NC(=O)c3ccccc3)c2)s1`, the Potency was 20.9 µM (active) in assay [1]; 23.5 µM (active) in [4]; 13.2 µM (active) in [5]; 18.7 µM (active) in [9]; 20.9 µM (active) in assay [8].

Consider `CC(Cc1ccc(O)c(O)c1)(NN)C(=O)O` (stereo unspecified), for which the Potency entry in [1], in assay [2], in assay [4] and in assay [5] was “inactive” in each case. In addition, the Potency in assay [8] is 26.4 µM (active).

Regarding `Cc1cncc2cccc(S(=O)(=O)N3CCCN(C(=O)CN)C[C@@H]3C)c12`, the Potency was 20.9 µM (active) in assay [2], 5.9 µM (active) in assay [4] and 20.9 µM (active) in [6]. The Potency entry in assay [3], in [7] and in [9] was “inactive” each time.
